APEX1 inh: blocks human APE1 abasic DNA cleavage; recombinant APE1, TAMRA/BHQ-2 abasic DNA cleavage fluorescence; Potency, µM (highest dose often 65.8 µM), for inactives: top-dose activity change, negative = inhibition, hits mostly inhibitors; 350,000 compounds, 0.35% hits; AID 2517;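 also: plate controls were vehicle for no effect and reference inhibitor for full effect; nearly all actives have a fitted effect of over 55% in size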
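Incision of a quenched TAMRA/BHQ-2 THF abasic-site duplex (50 nM) by 0.75 nM APE1, after 15 min compound preincubation, measured as fluorescence increase over three 60 s reads. Values normalized to buffer, DMSO and NSC13755 control wells.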
RECQ1 helicase: RECQ1 (human) helicase inhibition | AID 2549 | RECQ1 DNA unwinding, red fluorescence kinetic read | 240,000 compounds, 0.54% hits | Potency, µM (top dose mostly 57.3 µM), for the others: at the top dose activity, negative = inhibition, hits mostly inhibitors | P46063;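 also: plate controls were vehicle for no effect and no enzyme for full effect; nearly all actives have a fitted effect of over 30% in size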
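50 nM RECQ1T1 preincubated 15 min with compound in Tris pH 8.0 buffer with MgCl2, DTT, Tween-20 and 2.5 ug/ml poly(dI-dC); started with 200 nM TAMRA/BHQ-2 forked duplex and 2 mM ATP. Unwinding read as fluorescence (525/598 nm), two reads 2 h apart.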
BLM inh: Bloom syndrome helicase (human) inhibition. P54132. recombinant BLM DNA unwinding, fluorescence dequenching. Potency, µM (series often up to 56.1 µM), inactives show at the highest dose activity change, negative = inhibition, actives largely listed as inhibitors. 350,000 compounds, 0.2% hits;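 also: plate controls were vehicle for no effect and no enzyme for full effect; nearly all actives have a fitted effect of over 35% in size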
FEN1 inh-1: inhibitors of human flap endonuclease 1; Recombinant FEN1 flap cleavage, fluorescence, 15 min; P39748; 390,000 compounds, 0.35% hits; AID 588795; Potency, µM (top dose mostly 114 µM), inactives show at the highest dose activity change, negative = inhibition, actives largely listed as inhibitors; also: % is scaled to controls: 0 for no effect and ±100 for the full control effect; nearly all actives have a fitted effect of over 65% in size
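In this screen, 50 nM flap DNA substrate was added to 10 nM FEN1 pretreated with compound for 15 min at room temperature; cleavage was followed with reads at 0 and 15 min, and Hill fitting gave concentration–response parameters.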
WRN inhibitor: WRN helicase (human) inhibition | Q14191 | WRN helicase unwinding, fluorescent forked duplex, kinetic | Potency, µM (doses to about 114 µM), inactives show at the top dose activity change, negative = inhibition, most hits filed as inhibitors | 360,000 compounds, 0.46% hits; also: % is scaled to controls: 0 for no effect and ±100 for the full control effect; nearly all actives have a fitted effect of over 55% in size
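WRN at 20 nM final preincubated with compound 15 min at room temperature; reaction started with 100 nM fluorophore/quencher forked duplex oligonucleotide and 2 mM ATP final. Unwinding followed kinetically by red fluorescence (ex 525, em 598 nm).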
FEN1 inh-2: confirmation of human FEN1 inhibitors. AID 720498. FEN1 flap cleavage, TAMRA/BHQ2 fluorogenic DNA substrate. shares compounds with FEN1 inh-1. 880 compounds, 79% hits. Potency, µM, usual class: inhibitors; also: nearly all actives have a fitted effect of over 60% in size
Starred values were filed as active, the others as inactive; i = inactive; ? = inconclusive; . = no result shown; [ ] = remark or other dose. Most compounds without a hit are left out; they make up all but 0.87% or so of the library. Calls follow the shape of the dose curve; as a rule, active = well fitted curve in the direction sought with a large enough effect; inconclusive = small, poorly fitted or top-dose-only effect, or another doubt; inactive = no such curve, though single readings can be large; an effect the other way counts as inactive or inconclusive. Potency is read from the fitted curve at half-maximal effect.

SMILES	APEX1 inh	RECQ1 helicase	BLM inh	FEN1 inh-1	WRN inhibitor	FEN1 inh-2
O=C(/C=C/c1ccco1)NC(=S)Nc1cccc(-c2nc3ccccc3o2)c1	22.3%	-10.0%	?	-14.0%	50.1µM*	?
Cc1nc2ccc(S(=O)(=O)N(CC(=O)Nc3cccc(Cl)c3)Cc3ccccc3)cc2s1	.	.	-12.3%	-21.0%	.	.
Cn1c(C(c2cc3ccccc3n2C)c2cc3ccccc3n2C)cc2ccccc21	.	.	.	-5.3%	.	.
CCOC(=O)C1=C(O)C(=O)C(C(=O)OCC)C1 (centres undefined)	.	.	.	4.47µM*	5.3%	8.49*
Cc1cccc(C)c1NC(=O)COC(=O)c1ccc([N+](=O)[O-])o1	?	-8.3%	-3.7%	?	-4.8%[11.6 µM]	13.5*
Cc1ccnc2ccc(N)cc12	.	.	.	-6.8%	.	.
CC1=NN(c2ccccc2)C(=O)C1C(=S)SC1CC(=O)NC1=O (centres undefined)	.	.	.	.	-4.0%	.
Cc1cc(C)c2c(=O)c3c(oc2c1)C(=O)N(Cc1ccc(F)cc1)C3c1cccc(O)c1 (centres undefined)	.	.	-11.9%	-14.8%	.	.
O=C(CCN1Cc2ccccc2C1)c1ccc2c(c1)OCCO2	-4.1%	-9.6%	1.7%	1.1%	-18.0%	.
CCOc1cc(N2CCOCC2)c(OCC)cc1NC(=O)COC(=O)c1cc(C)oc1C	-1.3%	i	-1.3%	-0.3%	-0.9%	.
COc1ccc(OC)c(CCNC(=O)Cn2nc(C)c3c(C)n(-c4ccc(C)cc4)nc3c2=O)c1	-2.4%	.	-17.3%	?	6.0%[11.6 µM]	?
Nc1ccc(O)c2c1C(=O)c1ccccc1C2=O	10.5%	0.5%	14.1µM*	35.5µM*	31.6µM*	42.6*
COc1ccc2cc3[n+](cc2c1OC)CCc1cc2c(cc1-3)OCO2	-6.1%	26.4%	157.0%	?	6.2%[11.6 µM]	?
Cn1cc(/C=C/c2cc[n+](C)cc2)c2cc(F)ccc21	22.5%	.	85.3%	44.7µM*	-17.4%	37.9*
O=C(C[N+]12CN3CN(CN(C3)C1)C2)c1ccc(I)cc1	.	.	.	-9.3%	.	.
CN(C)CCCN1C(=O)c2cccc3c([N+](=O)[O-])ccc(c23)C1=O	-15.6%	i	104.8%	50.1µM*	-18.8%	33.8*
CCN(CC)CCNC(=O)c1cc2c(=O)n(C)c3ccccc3c2s1	-25.1%	.	81.3%	50.1µM*	43.1%	47.8*
NS(=O)(=O)c1cccc2c1c([N+](=O)[O-])cc1nc(O)c(O)nc12	-11.6%	-2.0%	-8.7%	-20.0%	-11.8%	.
Cc1ccc(-n2ncc(C(=O)NCCc3ccsc3)c2C2CCN(C(=O)OC(C)(C)C)CC2)c(C)c1	.	.	-7.0%	-0.7%	.	.
Oc1ccc(/C=N/Nc2ccc(Cl)nn2)c(O)c1O	27.3%	.	?	?	?	37.9*
O=C(NC1CC1)c1cc(-c2cccs2)on1	9.1%	.	.	.	.	.
COc1ccc(CCNc2c3ccccc3nc3ccccc23)cc1OC	?	-1.6%	90.7%	50.1µM*	-4.0%[11.6 µM]	?
CCOC(=O)c1cnc2c(ccc3ccccc32)c1Nc1ccccc1OCC	.	.	-2.5%	2.2%	.	.
O=C(OCCc1ccccc1)c1cc(O)c(O)c(O)c1	-8.5%	.	.	39.8µM*	?	37.9*
O=C1NC(=S)S/C1=C/c1ccc(N2CCOCC2)o1	2.6%	1.2%	i	44.7µM*	25.1µM*	37.9*
SMILES	APEX1 inh	RECQ1 helicase	BLM inh	FEN1 inh-1	WRN inhibitor	FEN1 inh-2
Cc1cccc(C)c1NC(=O)COC(=O)c1ccccc1[N+](=O)[O-]	-8.3%	i	-2.7%	-10.6%	-7.5%	.
CC1=NN(c2ccc(C(=O)O)cc2)C(=O)/C1=C/c1ccc(-c2ccccc2F)o1	-1.6%	.	1.0%	.	.	.
O=C1C=C(O)c2c(O)cc(O)c(O)c2C1=O	.	.	.	3.55µM*	?	21.3*
Cc1cccc2c(N=NC(=O)c3ccc(NS(=O)(=O)c4cccs4)cc3)c(O)[nH]c12	?	.	.	?	20µM*	33.8*
CCN1C(=O)/C(=C/C=C2/Sc3ccccc3N2CCO)SC1=S	2.9%	-16.5%	-3.7%	0.1%	-5.9%	.
COc1ccc(C2=Nc3ccc(OC(F)(F)F)cc3NC(c3cccnc3)=N2)cc1	.	.	-1.4%	-7.7%	.	.
COc1cc2cc3c(N)c(C(=O)Nc4sc(C)c(C)c4C#N)sc3nc2cc1OC	12.6µM*	10µM*	31.6µM*	50.1µM*	?	42.6*
CCC(C(=O)O)c1ccccc1 (centres undefined)	16.3%	16.1%	-8.0%	.	.	.
COc1ccc(Nc2c3c(nc4ccccc24)CCC3)cc1	61.9%	.	-7.1%	-17.0%	2.6%	.
CCOc1ccc(NC(=O)CN2CCSc3ccc(S(=O)(=O)N4CCCC4)cc32)cc1	.	.	-7.5%	4.5%	.	.
COC(=O)C(CC(=O)c1ccc(Br)cc1)n1nc(C)cc1C (centres undefined)	-2.5%	.	-0.7%	9.6%	-6.3%	.
CCC(Sc1nc(-c2ccccc2)c(C#N)c(=O)[nH]1)C(=O)Nc1nnc(C)s1 (centres undefined)	-4.3%	26.0%	0.1%	?	-17.9%	47.8*
CCN(CC)c1cc(Cl)c2nonc2c1N	-4.2%	-0.8%	-7.9%	-5.1%	-10.3%	.
CNC(=O)N(O)C1N(/N=C/c2ccc(C)cc2)C(=S)SC1(C)C (centres undefined)	6.4%	.	-3.1%	14.3%	2.8%	.
O=C(/C=C\c1ccc(O)c(O)c1)O[C@@H]1C[C@](O)(C(=O)O)C[C@@H](O)[C@@H]1O	-1.6%[21 µM]	-3.9%[25.9 µM]	1.4%[21.4 µM]	.	.	.
COC(=O)c1scc(-c2ccc(C)cc2)c1S(=O)(=O)Nc1cc(C)c(Cl)cc1OC	.	.	-5.8%	-9.0%	.	.
CC[C@@H](C)CCCCC(=O)N[C@@H](CCNCS(=O)(=O)O)C(=O)N[C@H](C(=O)N[C@@H](CCNCS(=O)(=O)O)C(=O)N[C@H]1CCNC(=O)[C@H]([C@@H](C)O)NC(=O)[C@H](CCNCS(=O)(=O)O)NC(=O)[C@H](CCNCS(=O)(=O)O)NC(=O)[C@H](CC(C)C)NC(=O)[C@@H](CC(C)C)NC(=O)[C@H](CCNCS(=O)(=O)O)NC1=O)[C@@H](C)O	9.4%	.	.	.	.	.
COc1cc(/C=C2/C(=O)NN(c3cccc(C)c3)C2=O)cc([N+](=O)[O-])c1O	?	?	-2.1%	-7.1%	-10.1%[11.6 µM]	.
CN1CCc2c(sc(/N=C/c3c[nH]c4ccccc34)c2C(N)=O)C1	-3.9%	1.8%	-17.8%	?	-23.8%[11.6 µM]	75.7*
CCCNC(=O)c1ccc2nc(-c3ccccc3)c(-c3ccccc3)nc2c1	-4.9%	-13.2%	-0.6%	-7.9%	-7.5%	.
COc1ccc(C(=O)Oc2c(Sc3ccc(Cl)cc3)c(C)nn2C(C)(C)C)cc1OC	.	.	-4.3%	-17.2%	.	.
COCCCNC(=O)c1cccn2c(=O)c3cc4ccccc4cc3nc12	?	-1.0%	0.8%	?	-11.8%	?
COc1ccc2noc3c2c1C(=O)c1ccccc1-3	.	.	.	?	?	?
CCOc1cc(N2CCOCC2)c(OCC)cc1NC(=O)COC(=O)c1ccc([N+](=O)[O-])o1	-23.8%	.	.	28.2µM*	-5.0%[11.6 µM]	8.49*
OCCCNc1c2ccccc2nc2ccccc12	16.8µM*	.	130.8%	22.4µM*	-5.9%[11.6 µM]	21.3*
